In PubChem BioAssay (NCATS):
Results filed as inconclusive are left out. Active and inactive are the calls of the source. Unless noted, the call rests on the fitted dose curve; in most records, active means well fitted curve in the direction sought with a large enough effect; inconclusive means small, poorly fitted or top-dose-only effect, or another doubt; inactive means no such curve, though single readings can be large; an effect the other way counts as inactive or inconclusive.

How the values were obtained:
[1] = qHTS to identify inhibitors of the type 1 interferon - major histocompatibility complex class I in skeletal muscle: primary screen against the NCATS Pharmaceutical Collection (AID 1347407);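 further: luminescence of HiBiT knocked into endogenous HLA-B as interferon-induced MHC class I level; on the % scale 0 is the no-effect control and ±100 the full control effect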
In short: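 Immortalized human myoblasts (C25cl48) with HiBiT knocked into endogenous HLA-B*08:01 were stimulated with 4 ng/ml IFN-beta and treated with compounds (8-point, 1:5, top 46 uM final) for 24 h at 37 C; HiBiT lytic luminescence read.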

[2] = qHTS to identify inhibitors of the type 1 interferon - major histocompatibility complex class I in skeletal muscle: primary screen against the NCATS Mechanism Interrogation Plate v5.0 (MIPE) Libary (AID 1347411);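 further: plate controls were vehicle for no effect and reference inhibitor for full effect; nearly all actives have a fitted effect of over 65% in size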
In short: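 Luminescence from HiBiT-tagged endogenous HLA-B*08:01 served as the MHC class I read-out. CRISPR-engineered C25cl48 human myoblasts received 4.0 ng/ml IFN-beta plus compound for 24 hrs, with an 11-point, 1:3 series topping at 46 uM final.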

[3] = biological target: Protein phosphatase 1D (Homo sapiens) (UniProt O15297); assay: Rhodamine-PBP qHTS Assay for Modulators of WT P53-Induced Phosphatase 1 (WIP1) (AID 1347425); further: % of control where 0% means no effect
In short: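 Read-out: Rhodamine-PBP fluorescence (ex 525/em 598 nm) for released Pi, read each minute for 11 min after adding 10 uM VEPPL-pS-QETFS; signal taken as f1 minus pre-substrate f0. Enzyme 5 nM WIP1 with 1 hr room-temperature compound preincubation.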

[4] = Primary qHTS for inhibitors of La Crosse Virus (LACV) - induced cell death in SH-SY5Y cells (AID 1508616);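 further: top concentration of the series differs between compounds; 0% = infected DMSO wells and 100% = uninfected DMSO wells; higher means more rescue of cells from virus-induced death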
In short: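 Protection against LACV-induced cell death is scored in SH-SY5Y cells exposed to compounds and virus (0.01 MOI) for 6 days. Data normalized to virus-infected DMSO wells and virus-free DMSO wells.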

[5] = biological target: Calcium and integrin-binding protein 1 (Homo sapiens) (UniProt Q99828); assay: Primary qHTS for Identification of Calcium Integrin Binding Protein 1 (CIB1) Competitor (AID 1508620);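 further: GST tagged CIB1 binding a fluorescein labelled alphaIIb integrin peptide tracer; top concentration of the series differs between compounds; on the % scale 0 is the no-effect control and ±100 the full control effect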
In short: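 Fluorescence polarization competition: CIB1-GST (1 uM final) preincubated with compound 15 min at room temperature, then FITC-labeled alphaIIb peptide (100 nM final) added for another 15 min. Polarization read at Ex 480/Em 540.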

[6] = A High-Content qHTS Against Drug Library for the Identification of Small Molecules that Inhibit DYT1 Early Onset Primary Dystonia-Associated Cell Pathology (AID 1645839; calls by dose curve; further: series mostly up to about 46 µM)
In short: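 Readout: %pathology, the punctate EGFP-TorsinA distribution from imaging, as the primary channel and cell count as the toxicity counterscreen. HEK293 Flp-In cells expressing delE TorsinA were induced with tetracycline and treated with compound for 48 h.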

[7] = biological target: Cytochrome P450 2D6 (Homo sapiens) (UniProt P10635); assay: Cytochrome P450 family 2 subfamily D member 6 (CYP2D6) small molecule antagonists: luciferase biochemical (cell-free) qHTS assay (AID 1645840; active means well fitted curve in the direction sought with a large enough effect in the repeat runs; an effect the other way counts as inactive or inconclusive; further: nearly all actives have a fitted effect of over 55% in size; further: potency means the concentration at half of the fitted maximal effect)
In short: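 P450-Glo luminescent screen: recombinant CYP2D6 enzyme–proluciferin substrate mix preincubated with compound 10 min at room temperature, then NADPH regeneration added for 1 h at room temperature. Detection reagent added for 20 min; luciferin light read as relative luminescence units.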

[8] = biological target: Protein phosphatase 1D (Homo sapiens) (UniProt O15297); assay: RapidFire Mass Spectrometry qHTS Assay for Modulators of WT P53-Induced Phosphatase 1 (WIP1) (AID 1347424);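 further: amount of dephosphorylated VEPPL-S-QETFS peptide product formed by WIP1; series mostly up to about 63 µM; plate controls were DMSO wells for no effect and GSK830371 inhibitor control at 10 µM for full effect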
In short: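 WIP1 (10 nM final) was preincubated 1 h at room temperature with compounds in Tris-HCl pH 7.5, 30 mM MgCl2, TCEP, EGTA, BSA; 2 uM VEPPL-pS-QETFS phosphopeptide was added for 5 min, quenched with formic acid, and dephosphorylated product quantified by RapidFire MS.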

[9] = Counterscreen qHTS for small molecule stabilizers of the endoplasmic reticulum resident proteome: GLuc-NoTag assay (AID 1508627);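 further: SH-SY5Y cells given compound then 100 nM thapsigargin to empty ER calcium; series mostly up to about 76 µM; 0% = thapsigargin alone and -100% = DMSO vehicle control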
In short: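 SH-SY5Y cells stably expressing constitutively secreted GLuc (no SERCaMP tag) were pre-incubated 5 h, treated with compound for 19 h, then 100 nM thapsigargin for 4 h at 37C; medium GLuc read by coelenterazine luminescence.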

[10] = Cell Viability qHTS for small molecule stabilizers of the endoplasmic reticulum resident proteome (AID 1508629); settings: cell viability counter-screen, 100 nM thapsigargin for final 4 h;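 further: human SH-SY5Y neuroblastoma cells carrying the GLuc-SERCaMP reporter; compound exposure about 46 h in total before the viability read; on the % scale 0 is the no-effect control and ±100 the full control effect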
[11] = Primary qHTS for small molecule stabilizers of the endoplasmic reticulum resident proteome: Secreted ER Calcium Modulated Protein (SERCaMP) assay (AID 1508630); further: on the % scale 0 is the no-effect control and ±100 the full control effect
In short: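 GLuc-SERCaMP-expressing SH-SY5Y cells, pretreated 16 h with compound, are challenged with thapsigargin to empty ER calcium stores; after 4 h, coelenterazine is added directly to the medium and luminescence is imaged.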

[12] = Confirmatory qHTS for small molecule stabilizers of the endoplasmic reticulum resident proteome: Secreted ER Calcium Modulated Protein (SERCaMP) assay (AID 1508628); further: series mostly up to about 76 µM; on the % scale 0 is the no-effect control and ±100 the full control effect; nearly all actives have a fitted effect of over 40% in size
In short: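 SH-SY5Y cells stably expressing GLuc-SERCaMP, treated 16 h with compound (primary 1.53, 7.67, 38.3 uM; confirmation 11 concentrations, up to 76.6 uM), then 100 nM thapsigargin for 4 h. Secreted Gaussia luciferase in medium read by coelenterazine luminescence.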

Chain of Calcium and integrin-binding protein 1 (Homo sapiens) (Q99828 whole entry, looked up): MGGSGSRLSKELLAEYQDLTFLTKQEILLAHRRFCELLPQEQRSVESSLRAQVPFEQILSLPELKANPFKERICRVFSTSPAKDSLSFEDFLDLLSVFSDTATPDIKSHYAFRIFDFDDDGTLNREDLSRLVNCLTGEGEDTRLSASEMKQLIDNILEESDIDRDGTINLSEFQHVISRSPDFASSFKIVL
Chain of Cytochrome P450 2D6 (Homo sapiens) (P10635 whole entry, looked up): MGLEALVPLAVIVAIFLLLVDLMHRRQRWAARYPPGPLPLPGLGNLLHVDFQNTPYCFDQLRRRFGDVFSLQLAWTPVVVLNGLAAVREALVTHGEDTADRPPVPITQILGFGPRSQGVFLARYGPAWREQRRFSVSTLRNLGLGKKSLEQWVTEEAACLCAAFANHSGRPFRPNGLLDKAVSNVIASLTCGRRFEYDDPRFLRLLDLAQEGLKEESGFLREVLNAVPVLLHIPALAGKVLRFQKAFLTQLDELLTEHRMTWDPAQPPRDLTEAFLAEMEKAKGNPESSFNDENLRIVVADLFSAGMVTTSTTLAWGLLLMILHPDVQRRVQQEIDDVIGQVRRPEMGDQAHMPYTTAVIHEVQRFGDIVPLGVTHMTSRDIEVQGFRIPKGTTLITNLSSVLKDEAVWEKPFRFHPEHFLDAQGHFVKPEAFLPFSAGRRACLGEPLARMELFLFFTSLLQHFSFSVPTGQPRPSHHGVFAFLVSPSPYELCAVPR
Chain of Protein phosphatase 1D (Homo sapiens) (O15297 whole entry, looked up): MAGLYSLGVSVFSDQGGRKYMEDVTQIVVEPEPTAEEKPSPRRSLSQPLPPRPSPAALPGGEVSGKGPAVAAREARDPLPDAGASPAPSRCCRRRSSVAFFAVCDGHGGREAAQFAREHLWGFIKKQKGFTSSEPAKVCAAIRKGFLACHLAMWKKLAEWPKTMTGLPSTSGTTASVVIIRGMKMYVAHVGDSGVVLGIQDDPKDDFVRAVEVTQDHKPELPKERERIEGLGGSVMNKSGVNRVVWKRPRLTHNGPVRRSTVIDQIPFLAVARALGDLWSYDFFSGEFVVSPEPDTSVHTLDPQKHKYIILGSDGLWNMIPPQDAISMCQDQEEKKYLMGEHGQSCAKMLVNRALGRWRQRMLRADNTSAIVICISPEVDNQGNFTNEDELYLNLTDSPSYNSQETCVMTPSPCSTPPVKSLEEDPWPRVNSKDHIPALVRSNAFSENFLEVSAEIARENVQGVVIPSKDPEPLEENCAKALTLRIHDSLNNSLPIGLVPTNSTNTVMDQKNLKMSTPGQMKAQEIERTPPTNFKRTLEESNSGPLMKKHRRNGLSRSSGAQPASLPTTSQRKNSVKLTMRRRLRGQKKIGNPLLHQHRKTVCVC

Cc1ccsc1C(=CCCN1CCC[C@@H](C(=O)O)C1)c1sccc1C
inactive: outcome [1] | outcome [2] | outcome [3] | outcome [4] | outcome [5] | Potency [6] | Potency [7]

CN(C(=O)c1c(O)c2ccccc2n(C)c1=O)c1ccccc1
inactive: outcome [1] | outcome [2] | outcome [8] | outcome [3] | outcome [4] | outcome [5] | Potency [6] | Potency [7]

Cn1cc(C(=O)[C@@H]2CCc3nc[nH]c3C2)c2ccccc21
inactive: outcome [1] | outcome [8] | outcome [3] | outcome [4] | outcome [5] | outcome [9] | max response [10] 11.5% | Potency [6]
active: Potency [7] 12.3 µM

CN[C@@H]1[C@H](O)[C@H](NC)[C@H]2O[C@@]3(O)C(=O)C[C@@H](C)O[C@H]3O[C@@H]2[C@H]1O
inactive: outcome [1] | outcome [8] | outcome [3] | outcome [4] | outcome [5] | outcome [11] | Potency [6]

Cc1c(C)c2c(c(C)c1OC(=O)c1cccnc1)CC[C@@](C)(CCC[C@H](C)CCC[C@H](C)CCCC(C)C)O2
inactive: outcome [1] | outcome [8] | outcome [3] | outcome [4] | outcome [5] | outcome [11] | Potency [6] | Potency [7]

CC(C)=CCC[C@@](C)(O)[C@H]1CC=C(C)CC1
inactive: outcome [1] | outcome [8] | outcome [3] | outcome [4] | outcome [5] | outcome [11] | Potency [6]

CCCC(O)C(CC)CO (configuration not stated)
inactive: outcome [1] | outcome [8] | outcome [3] | outcome [4] | outcome [5] | outcome [9] | Potency [12] | max response [10] 29.3% | Potency [6] | Potency [7]

CC(C)C[C@@H](N)C(=O)O
inactive: outcome [1] | outcome [8] | outcome [3] | outcome [4] | outcome [5] | outcome [11] | Potency [6]

NS(=O)(=O)c1cc2c(cc1C(F)(F)F)NCNS2(=O)=O
inactive: outcome [1] | outcome [8] | outcome [3] | outcome [4] | outcome [5] | outcome [11] | Potency [6]

COc1ccc(C(=O)N2CCN(CC(=O)N3CCOCC3)CC2)cc1
inactive: outcome [1] | outcome [8] | outcome [3] | outcome [4] | outcome [5] | outcome [9] | Potency [12] | max response [10] 17.3% | Potency [6] | Potency [7]

C/C(=C(\CCO)SS/C(CCO)=C(\C)N(C=O)Cc1cnc(C)nc1N)N(C=O)Cc1cnc(C)nc1N
inactive: outcome [1] | outcome [8] | outcome [3] | outcome [4] | outcome [5] | outcome [11] | Potency [6]

CC1CC(OC(=O)c2ccccc2O)CC(C)(C)C1 (configuration not stated)
inactive: outcome [1] | outcome [8] | outcome [3] | outcome [4] | outcome [5] | outcome [11] | Potency [6]

O=c1[nH]c(=O)n([C@H]2C[C@H](O)[C@@H](CO)O2)cc1I
inactive: outcome [1] | outcome [2] | outcome [8] | outcome [4] | outcome [5] | outcome [11] | Potency [6] | Potency [7]

CN/C(=C\[N+](=O)[O-])NCCSCc1csc(CN(C)C)n1
inactive: outcome [1] | outcome [8] | outcome [3] | outcome [4] | outcome [5] | outcome [11] | Potency [6] | Potency [7]

O=C(O)CNC(=O)c1ccccc1I
inactive: outcome [1] | outcome [8] | outcome [3] | outcome [4] | outcome [5] | outcome [11] | Potency [6] | Potency [7]

Nc1ncnc(Nc2ccccc2)n1
inactive: outcome [1] | outcome [8] | outcome [3] | outcome [4] | outcome [5] | outcome [11] | Potency [6] | Potency [7]

CC(=O)NS(=O)(=O)c1ccc(N)cc1
inactive: outcome [1] | outcome [8] | outcome [3] | outcome [4] | outcome [5] | outcome [11] | Potency [6] | Potency [7]

CC[C@H](C)[C@H](N)C(=O)O
inactive: outcome [1] | outcome [8] | outcome [3] | outcome [4] | outcome [5] | outcome [11] | Potency [6] | Potency [7]

Cc1ccc(S(=O)(=O)NC(=O)NC2CCCCC2)cc1
inactive: outcome [1] | outcome [8] | outcome [3] | outcome [4] | outcome [5] | outcome [11] | Potency [6] | Potency [7]

C[C@H]1COc2c(C3(N)CC3)c(F)cc3c(=O)c(C(=O)O)cn1c23
inactive: outcome [1] | outcome [8] | outcome [3] | outcome [4] | outcome [5] | outcome [11] | Potency [6] | Potency [7]

CN(C/C=C/C#CC(C)(C)C)Cc1cccc2ccccc12
inactive: outcome [1] | outcome [8] | outcome [3] | outcome [4] | outcome [5] | outcome [11] | Potency [6]
active: Potency [7] 0.0347 µM

CN[C@@H]1[C@@H](O)[C@@H](O[C@@H]2[C@H](O)[C@H](O[C@H]3OC(CN)=CC[C@H]3N)[C@@H](N)C[C@H]2N)OCC1(C)O (some centres not stated)
inactive: outcome [1] | outcome [8] | outcome [3] | outcome [4] | outcome [5] | Potency [6]

NC(N)=NCCN1CCCCCCC1
inactive: activity change, negative = inhibition [1] -12.2% [at 0.727 µM] | activity change, negative = inhibition [8] 2.05% [at 0.505 µM] | activity change, negative = inhibition [3] 1.78% [at 0.575 µM] | activity change [4] -10.9% [at 0.0343 µM] | activity change, negative = inhibition [5] -2.06% [at 1.07 µM] | % pathology change, negative = correction [6] -4.73% [at 0.369 µM]

CC(=O)OCC(=O)[C@@]1(O)CC[C@H]2[C@@H]3CCC4=CC(=O)C=C[C@]4(C)[C@@]3(F)[C@@H](O)C[C@@]21C
inactive: outcome [1] | outcome [8] | outcome [3] | outcome [4] | outcome [5] | outcome [11] | Potency [6] | Potency [7]

NC(N)=NS(=O)(=O)c1ccc(N)cc1
inactive: outcome [1] | outcome [8] | outcome [3] | outcome [4] | outcome [5] | outcome [11] | Potency [6] | Potency [7]

CC(=O)Nc1ccccc1
inactive: outcome [1] | outcome [8] | outcome [3] | outcome [4] | outcome [5] | outcome [11] | Potency [6] | Potency [7]
